# Source: PubChem
# TGFb inhibitor = inhibitors of TGF-b signaling | HepG2 CAGA-GFP TGF-b/SMAD3 reporter, GFP fluorescence, 18 h; TGF-beta stimulated, 500 pg/mL final | Potency, µM (doses to about 46.1 µM), actives largely listed as inhibitors | actives 1.2% (n = 410,000) | AID 588855; also: nearly all actives have a fitted effect of over 65% in size
#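 First, reporter cells (HEPG2 CAGA-GFP) rested 2 h at 37 degrees C. Next, compounds were pinned in and TGF-beta added to 500 pg/mL final. After 18 h, GFP was imaged per cell and summed per well.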
# S2 tox = viability counter-screen for ATXN expression inhibitors | S2 cells (HEK-293 line with an ATXN2-luciferase reporter) viability, CellTiter-Fluor protease fluorescence, 24 h | Potency, µM (top dose mostly 56.7 µM), actives largely listed as cytotoxic | actives 0.49% (n = 400,000); also: nearly all actives have a fitted effect of over 40% in size
# ATXN2 expr inh = reduces ATXN2 reporter expression in HEK-293 cells; HEK-293 ATXN2-luciferase reporter, luminescence, 24 h; Potency, µM (titrated, usually from 57 µM), usual class: inhibitors; actives 0.72% (n = 360,000); AID 1745845; also: nearly all actives have a fitted effect of over 55% in size
#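 qHTS (up to 57 uM final) was run with 24 h compound exposure of reporter cells at 37 °C. Each well was multiplexed: SteadyGlo luminescence measured ATXN2-luciferase expression after a fluorogenic Gly-Phe-AFC viability readout (25 uM final).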
# uPA generation = cell surface uPA generation inhibition; cell surface uPA generation assay, qHTS; Potency, µM (doses to about 38.3 µM), actives largely listed as inhibitors; actives 0.31% (n = 330,000); AID 540303; active = well fitted inhibition curve with a large enough effect; inconclusive = small, poorly fitted or top-dose-only effect; inactive = no such curve, though single readings can be large or run the other way; tested in mouse RAW 264.7 cells; also: nearly all actives have a fitted effect of over 55% in size
# HepG2 tox = kills HepG2 cells in TGF-b inhibitor counter-screen; AID 588856; HepG2 CAGA-GFP viability, ATP luminescence, 18 h; Potency, µM (series often up to 46.1 µM), most hits filed as cytotoxic; actives 0.76% (n = 410,000)
#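 HepG2 CAGA-GFP cells (1000/well, DMEM with 1% FBS) received compound, then TGF-beta at 500 pg/mL final, and were incubated 18 hours at 37 degrees C. Viability was read by CellTiter-Glo luminescence. Media-only wells were set as complete cell-killing and DMSO as no toxicity.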
# Giardia killer = kills Giardia lamblia; Giardia lamblia trophozoite viability; activity change, % at 7.66 µM, hits read low; actives 0.15% (n = 340,000); in the data active = activity change below about -80%; inconclusive = between about -30% and that limit;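 also: parasites exposed to compound for two days anaerobically before the ATP read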
#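 Giardia trophozoites, 100 cells per well, were exposed to compounds for 48 hrs at 37 deg C under anaerobic conditions; viability was then read as ATP content by bioluminescence after 15-30 min at room temperature.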
# Hits are given with their value; i = inactive; ? = inconclusive; nt = no result shown. A selection: hits, their analogues and other compounds. The true share with any hit is near 2.6%. Unless noted, calls follow the shape of the dose curve; as a rule, active = well fitted curve in the direction sought with a large enough effect; inconclusive = small, poorly fitted or top-dose-only effect, or another doubt; inactive = no such curve, though single readings can be large; an effect the other way counts as inactive or inconclusive.
SMILES,TGFb inhibitor,S2 tox,ATXN2 expr inh,uPA generation,HepG2 tox,Giardia killer
COc1cc(CNC(C)c2ccccc2)cc(Br)c1OCc1ccc(F)cc1 (stereo not drawn),?,nt,?,i,22.4µM,i
COc1ccccc1-c1cc(SC)c(C#N)c(=O)o1,?,nt,nt,11µM,i,i
Cc1ccc(C)c(NS(=O)(=O)c2ccc(-c3cnc(C4CC4)o3)cc2)c1,?,?,nt,i,i,i
O=C(NC1CC1)[C@@H]1C[C@H](Sc2nc3ccccc3[nH]2)CN1CC1CCCCC1,nt,i,nt,nt,nt,nt
Clc1ccc2nc(N3CCNCC3)nc(-c3ccccc3)c2c1,?,i,?,i,13µM,i
Cc1ccc(NC(=O)CN2C(=O)COc3ccc(S(=O)(=O)N4CCCCCC4)cc32)cc1Cl,10µM,nt,nt,nt,i,nt
Clc1ccc(C2=NNC(=NCc3ccc4c(c3)OCO4)SC2)cc1,15.8µM,?,i,i,i,i
CN(C1CCc2c(c3ccccc3n2CC(=O)O)C1)S(=O)(=O)c1ccc(F)cc1 (stereo not drawn),nt,nt,i,nt,nt,nt
O=C(O)/C=C/c1ccc2c(c1)S(=O)(=O)N(C1CCCC1)[C@H]2CC(=O)O,i,nt,nt,nt,i,nt
Cc1ccc(S(=O)(=O)Nc2ccc(O)c3cccnc23)cc1,?,?,22µM,i,i,i
C=CCN1c2ccccc2[C@]23C[C@@H](C(=O)OC)N(C(=O)c4cc(C)oc4C)C2=NC(C(=O)OC)=C(C(=O)OC)[C@H]13,i,?,i,5.6µM,i,i
CN(C)c1ccc(/C=C2/CCCc3c2nc2ccccc2c3C(=O)O)cc1,i,nt,nt,nt,i,nt
CC1CCN(S(=O)(=O)N2CCCC(C(=O)NCc3ccc(F)cc3)C2)CC1 (stereo not drawn),i,i,i,i,i,i
CN(C)CCCN=c1c2ccccc2n(C)c2[nH]c(=O)n(C)c(=O)c12,nt,nt,17.2µM,nt,nt,nt
CC1(Cc2ccccc2OC(F)(F)F)C(=O)Nc2c(Cl)ccc(Cl)c21 (stereo not drawn),14µM,?,i,nt,i,nt
COc1ccc(C2/C=C\CN(CC3CCCCC3)C(Cc3ccccc3)C(=O)N2Cc2ccc(F)cc2)cc1 (stereo not drawn),i,nt,nt,nt,i,i
C/C(=N\NC(=O)c1ccc(CN2CCc3ccccc3C2)cc1)c1ccccc1O,?,i,15.8µM,i,i,i
NC(=O)c1ccc2[nH]ccc2c1,nt,nt,i,nt,nt,nt
O=S(=O)(c1ccccc1Cl)N1CCN(c2nc(-c3ccccc3)nc3ccccc23)CC1,i,nt,nt,nt,i,i
COc1ccc(-c2n(CC(=O)OC3CC(C)CCC3C(C)C)c3ccccc3[n+]2C)cc1 (stereo not drawn),5µM,?,7.5µM,i,11µM,i
COc1cccc(-n2c(-c3ccc(Cl)cc3)cc3c2CC(C)(C)CC3=O)c1,i,i,i,nt,i,nt
Cc1cccc(NC(=O)CSc2ncc(-c3ccc(Br)cc3)[nH]2)c1,?,?,?,nt,12.6µM,nt
O=C(c1cccc(Cn2cccn2)c1)N1CCC(n2c(C3CCCO3)nc3cc(C(F)(F)F)ccc32)CC1 (stereo not drawn),nt,i,nt,nt,nt,nt
CCOc1ccccc1-c1cc(C(=O)N/N=C/c2cccnc2)c2ccccc2n1,i,i,i,i,i,i
CCN1CCC(N(Cc2cccc(OC)c2)C(=O)Nc2cccc(C(F)(F)F)c2)CC1,?,?,i,nt,7.1µM,nt
SMILES,TGFb inhibitor,S2 tox,ATXN2 expr inh,uPA generation,HepG2 tox,Giardia killer
COc1ccc(-c2ccc(C(=O)N3CCc4c(cnc(C)c4CNS(=O)(=O)N(C)C)C3)o2)cc1,nt,i,nt,nt,nt,nt
COc1ccccc1CNC(=O)Nc1nc(C(N)CCc2ccccc2)cs1 (stereo not drawn),?,nt,?,nt,13µM,nt
Cc1ccc(Cn2c(CN3CCC(C(=O)NCc4cccnc4)CC3)cc3ccccc32)cc1,?,nt,?,nt,11.2µM,nt
CCCCCCCCCCCCCCCCCCOP(=O)([O-])OC1CC[N+](C)(C)CC1,nt,i,nt,nt,nt,nt
Nc1ccccc1C#CC(=O)c1ccccc1,3.55µM,?,nt,?,i,i
CCCS(=O)(=O)NCc1c(C)ncc2c1CCN(C(=O)/C=C/c1ccc(F)cc1F)C2,nt,i,nt,nt,nt,nt
CCN1CCC(N(Cc2cccc(OC)c2)C(=O)Nc2cccc(C)c2C)CC1,i,?,i,nt,i,nt
COc1cc(-c2ccc3sc(-c4ccsc4)c(C#CCO)c3c2)cc(OC)c1OC,15.8µM,?,25.1µM,i,i,i
Cc1cc(C)n2nc(-c3cccnc3)nc2n1,?,i,i,i,i,i
